Reference: the supplement of paper PMC6555819

Each sequence was assayed on LXRb homodimer (NR concentration 270 nM) (assay: PBM binding z-score (relative to random genomic background probes); higher = stronger binding; sequences stand for … in GC…GCGATTGACAGCGTAGAATGAAGG).
Outline: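 Binding z-scores were set against random background probes. The data came from custom Agilent 4×180K protein-binding microarrays carrying double-stranded probes with 34-nt variable regions, incubated 1 h with ligand-free nuclear receptor dimers. Partner-specific antibodies detected binding, and scanned fluorescence was regression-normalized.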

Sequence	PBM binding z-score
GCTAGTTGGTCAGTAAATGGTCACACACCGGTCG	-0.204
AGCTCTAGGTAAAAGTTCAGTGAATCCCGAGGAT	-0.253
TAGCCTAGGTCATTCAGGGGCCAGTATGGAAAGC	1.22
TAGCCTAGGTCATAGGCCAGTATACCACGCGAAC	-0.0669
CAATCTAGGTCAAAGGTCAAAGTCGAGCCAACCA	3.28
AGACAAAGTTCAGGACGAGGTAACGTAAAGCACG	-0.0251
CCTGCTAGTTCATGGTCAGCTAATCTACAGTATG	-0.269
TCTCGGAGGACACGAAAAGTCAGAGCTCGACATC	-0.795
TGACTGAGGTTAAAGATCAGGGAACGTGGCGTCG	-0.22
TATACAGGGTCTAAGGCCAGAGTACGAATGTCGA	0.936
ATCTGTAGGTTATCGGGTCATTCAGTTTGCGCAT	1.36
GCTGCTCGGTCAACTGATGGTCAGCTAAAGCTCG	-0.201
CCTTACAGGTCACGAGGTTATAGCACGACGAGCG	0.788
GCTGCTAGGTCGACTGATGGTCAGCTAAAGCTCG	-1.35
TAGCCTAAGTCATGGGCCAGTATACCACGCGAAC	-0.797
CAAACTAGGTCAAAGGTCAAAGCCGAGCCAACCA	2.55
TCTAGTTGGTCAAAGGCCACACACTCGAAATGCG	-0.181
AGATTGAGGTTACCAAAGATCAGGGAAACGCTTG	-0.201
CCTAGCAGGCCACGGTCACTCAAGCATTTCGCTT	-0.369
AGAATGAGGTTACCAGAGATCAGGGAAACGCTTG	-0.177

Sequence	PBM binding z-score
CCTACTGGGCCAATGTCATTGATCAGTCAAAGCA	-0.826
CCTACTGGGCCAACAAGGTCATTGATGCCGATAA	-0.582
CCTACTGGGCGATTCAGAGGTCATTGATCATATG	-0.0527
CGTCCAACGTCAGCAGGTCAGTGAAAGCGACGTG	-0.788
GGTACGAGGGCAAAGTTGATAGCATCTGTCGACG	-0.42
CCTAGTTGGTCAAGGTCTCACACGCTATAGGTAC	0.483
ATATGTAGGTTACATCCGGGTCTTTCAGGCTATG	0.526
AGTCAAAGTTCAGTAGGTAACGTAAGATTCAGCT	0.481
CAAACTAGGTCACGAAAGGTCAAATTCGAATGAC	3.75
CATACAGGGTAAGCTAGGCCAGAGTAGGGACGGC	-0.153
CCTGCTAGTTCAATGGTCAGCTAAAGCAGCTCGC	-0.17
CCTAGTTGGTCAGGTGGTCACACACCGGATATGA	-0.0912
TAGCCTAGGTCATTGGACCAGTATAGTACGCATC	0.187
CCTGCTAGGTCAATGGTCAGCTAAAGCAGCTCGC	-0.359
GCTGCTAGGTCAACTGATGGTCAGCTAGAGCTCG	0.313
ATCGAAAGGTGGACGAGGTGAGTATACACCGTTT	-0.212
CCCGCTAGGTCATGGTCAGCTAATCTACAGTATG	-0.348
CCAGACAGGTGAAAGGTAACTCACTCTGGTACGC	-0.466
CCTAGCAGACCAATCTGGGTCACTCAAGGCTTGA	-1.09
